Most compounds without a hit are left out; they make up all but 4.1% or so of the library.
Casp6 inh: inhibitors of human caspase-6; inhibition, % at 12.5 µM; actives 0.53% (n = 350,000); purified caspase-6, Z-VEID-R110 cleavage fluorescence;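 active = mean inhibition across replicates at least about 35%, with every replicate also reaching that limit, limit read from the data; inconclusive = only one of the two criteria met; inactive = neither criterion met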
Target sequence (P55212 24-179 limits assumed): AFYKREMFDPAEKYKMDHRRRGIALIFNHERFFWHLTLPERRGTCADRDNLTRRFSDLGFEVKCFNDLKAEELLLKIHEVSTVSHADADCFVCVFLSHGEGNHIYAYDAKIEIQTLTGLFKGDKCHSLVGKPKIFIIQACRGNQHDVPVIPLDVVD
Target sequence (P55212 194-293 limits assumed): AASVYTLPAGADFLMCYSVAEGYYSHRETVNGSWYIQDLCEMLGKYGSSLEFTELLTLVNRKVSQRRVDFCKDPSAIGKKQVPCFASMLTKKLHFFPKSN
NSD2 HMT inh: blocks human histone methyltransferase NSD2; NSD2 peptide methylation, AlphaScreen, 120 min; inhibition, % at 12.5 µM; actives 0.54% (n = 310,000); in the data active = inhibition above about 50%
CFTR F508del cor: CFTR F508del correction in bronchial cells; CFBE cells, YFP halide quenching; stimulated with forskolin plus potentiator P3; % fluorescence drop versus neutral controls; activity (quench increase), % at 7.58 µM; actives 0.36% (n = 350,000); AID 720511;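 active = mean added fluorescence quench of at least 8% versus neutral control, with both replicates also reaching 8%; inconclusive = only one of the mean or replicate conditions met; inactive = mean below 8% and not both replicates reaching 8%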;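 note: cells transiently co-express mutant CFTR-F508del with the halide-sensitive YFP; corrector assay measuring rescue of mutant channel to the surface after 24 h compound exposure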
HIV Env fusion: inhibitors of HIV Env-mediated cell fusion; HeLa-JRFL Env/CEM21 cell fusion, luciferase; inhibition, % at 12.3 µM; actives 1.1% (n = 360,000); AID 651610;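 active = mean replicate inhibition score of at least 50 and every replicate individually at or above 50; inconclusive = only one of the two criteria met; inactive = mean below 50 and not all replicates reaching 50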
PglD inh: blocks C. jejuni PglD acetyltransferase activity; purified PglD enzyme, DTNB colorimetric CoA detection; inhibition, % at 12.5 µM; actives 0.098% (n = 360,000); AID 602405; in the data active = inhibition above about 16%, passing the limit was not always enough; inconclusive = no clear call, values can overlap the other calls
ALR H2O2 inh: blocks human ALR sulfhydryl oxidase activity; AID 485317; actives 3.8% (n = 290,000); inhibition, % (concentration not given with the values); purified ALR, DTT oxidation, H2O2 HRP-luminol luminescence;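 active = mean replicate inhibition above about 79%, with every replicate also reaching it, limit read from the data; inconclusive = only one of the two criteria met; inactive = mean below limit and not every replicate reaching it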
Target sequence (P55789 whole entry, looked up): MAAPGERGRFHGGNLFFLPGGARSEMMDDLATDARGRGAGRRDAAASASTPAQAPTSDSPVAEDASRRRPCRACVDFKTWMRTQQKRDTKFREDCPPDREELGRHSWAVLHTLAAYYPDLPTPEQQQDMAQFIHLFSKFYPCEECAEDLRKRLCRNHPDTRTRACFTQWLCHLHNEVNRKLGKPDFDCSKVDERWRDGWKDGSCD
A number is an active result; – = inactive; ? = inconclusive; · = no result given; [ ] = dose if it differs, or a comment.

SMILES	Casp6 inh	NSD2 HMT inh	CFTR F508del cor	HIV Env fusion	PglD inh	ALR H2O2 inh
O=C(N/N=C/c1coc2ccccc2c1=O)c1ccncc1	–	–	–	–	–	–
COC(=O)C1=C(C)Nc2[nH]c(=S)[nH]c(=O)c2C1c1ccc(O)cc1 (configuration not stated)	–	–	–	–	–	–
COc1ccc(-c2nc(CS(=O)(=O)CC(=O)NCCCN3CCN(C)CC3)c(C)o2)cc1	–	–	–	–	–	98.9
CN(C=[N+](C)C)c1cccc2c1C(=O)c1ccccc1C2=O	·	69	·	–	·	–
O=C(c1ccc2ncsc2c1)N1CCN(c2ccccc2Cl)CC1	–	–	–	–	–	–
COc1cc(CNc2ccc(C)c(C)c2)cc(OC)c1OC	·	·	·	·	–	97
COc1cc(NC(=O)NCCN2CCN(c3ccccc3)CC2)cc(OC)c1OC	–	–	–	–	–	98
O=C(O)c1cccc(-n2c(O)c(C=C3N=c4ccccc4=N3)sc2=S)c1	59	·	–	–	–	99
Oc1ccc(/C=N/Nc2ncnc3c2ncn3Cc2ccccc2)cc1O	–	72	–	–	·	96
C[C@@H]1CN([C@@H](C)CO)C(=O)c2cccc(NC(=O)C3CCCCC3)c2O[C@H]1CN(C)Cc1ccncc1	–	·	–	·	–	·
O=C(COC(=O)/C=C/c1cnc2ccccc2n1)NCC(F)(F)F	·	–	·	·	–	90.7
C[C@H](CO)N1C[C@H](C)[C@@H](CN(C)C(=O)Nc2cccc(C(F)(F)F)c2)OCc2ccccc2-c2ccccc2C1=O	–	·	–	58[16.7 µM]	–	·
C[C@@H]1CN([C@@H](C)CO)C(=O)c2cccc(NS(=O)(=O)c3cn(C)cn3)c2O[C@H]1CN(C)C(=O)Nc1ccc2c(c1)OCO2	–	·	–	·	–	·
COc1cc(C(=O)Nc2ccc(C)cn2)ccc1OCC(=O)N1CCOCC1	–	·	–	–	–	–
COc1ccc(NC(=O)Nc2cnccn2)c(OC)c1	–	–	–	56.6	–	–
O=C(C[C@H]1CC[C@@H](NC(=O)C2CC2)[C@H](CO)O1)NCCCN1CCOCC1	–	·	–	–	–	·
Nc1c(Cl)cc2c(c1Br)Cc1ccccc1-2	–	–	–	–	–	·
Cc1ccn2c(Nc3ccccc3)c(-c3ccccn3)nc2c1	–	·	–	66	–	–
CO[C@@H]1CN(C)C(=O)c2cc(NC(=O)Nc3c(C)noc3C)ccc2OC[C@@H](C)N(C)C[C@@H]1C	–	·	9.6	–	–	·
O=C(O)CCCn1c(O)c(C=C2N=c3ccccc3=N2)sc1=S	41	·	–	–	–	–
O=[N+]([O-])c1cc2c(cc1/C=N/NS(=O)(=O)c1ccc(Br)cc1)OCO2	43.8	–	–	–	·	–
CN1C(=O)c2cccc3c(Cl)ccc(c23)C1=O	·	–	·	–	–	–
Cc1cc(C)cc(N2C(=O)CSC2c2ccccn2)c1 (configuration not stated)	–	–	–	–	·	99
CN(CC(=O)N1CCOCC1)C(=O)CSc1nc2ccccc2s1	–	–	–	–	·	–
CC(=O)N1[C@H](CO)[C@H](c2ccc(C3=CCCC3)cc2)[C@@H]1CNC(=O)CN(C)C	·	·	–	·	–	·
SMILES	Casp6 inh	NSD2 HMT inh	CFTR F508del cor	HIV Env fusion	PglD inh	ALR H2O2 inh
CCc1nnc(NC(=O)CSc2nc3[nH]c(=O)cc(O)c3s2)s1	–	–	–	–	–	99
CO[C@H]1CN(C)C(=O)c2ccc(NC(=O)C3CCCC3)cc2OC[C@H](C)NC[C@@H]1C	–	·	–	·	·	·
Cc1ccccc1Nc1c(-c2ccccn2)nc2ccccn12	–	–	–	–	–	99
CCOC(=O)c1ccc(S(=O)(=O)Nc2cc(C(=O)O)ccc2Cl)cc1	–	–	–	–	·	99
C[C@@H]1CN([C@H](C)CO)C(=O)Cc2cc(NC(=O)Nc3ccccc3)ccc2O[C@@H]1CN(C)Cc1ccccc1	–	·	–	–	–	·
COc1ccc(NC(=O)Nc2ccc3c(c2)C(=O)N([C@H](C)CO)C[C@@H](C)[C@H](CN(C)S(=O)(=O)c2cccs2)OCCCC[C@@H](C)O3)cc1	–	·	–	–	–	·
C[C@@H]1CN([C@@H](C)CO)C(=O)c2cccc(NC(=O)Nc3cccc4ccccc34)c2O[C@@H]1CN(C)Cc1ccc(C(=O)Nc2ccccc2N)cc1	·	·	–	·	·	·
COc1cccc(-c2ccc3c(c2)O[C@@H](CN(C)Cc2ccncc2)[C@@H](C)CN([C@H](C)CO)S3(=O)=O)c1	–	·	–	–	–	·
CCC(C(=O)OC)n1cnc2scc(-c3ccc(C)c(C)c3)c2c1=O (configuration not stated)	–	–	–	–	–	–
COc1cccc(NC(=O)CSc2ncc(S(=O)(=O)c3ccccc3)c(=O)[nH]2)c1	–	–	–	–	–	?
CCC(=O)N(C)C[C@@H]1Oc2cc(C3=CCCCC3)ccc2S(=O)(=O)N([C@@H](C)CO)C[C@H]1C	·	·	–	–	·	·
O=C(CSc1ncnc2c1oc1ccccc12)Nc1nc2ccccc2s1	–	·	–	–	–	95.5
CCOC(=O)CC(=O)CSCC(=O)Nc1ccc(C)cc1	·	–	·	–	·	100
Cc1cc(C)c2c(C)c(C(=O)NCc3ccncc3)oc2c1	·	–	·	–	–	–
COC(=O)CSc1nc2ccc(N)cc2s1	–	·	–	–	–	99
Cc1cccc(/N=C/c2c(O)[nH]c3ccccc23)n1	·	–	·	·	·	–
O=C(NNC(=O)c1cccs1)c1ccccc1	–	–	–	–	·	–
CCCCCn1c(NC2CCCCC2)nc2c1c(=O)[nH]c(=O)n2C	–	·	–	–	–	–
Cc1ccc(C)c(NCc2n[nH]c(=S)n2-c2ccccc2)c1	–	–	–	–	·	85.7
C=CCn1c(C)nnc1SCC(=O)Nc1nc(C)c(C(=O)N(C)C)s1	–	–	–	–	–	–
Cc1ccc(-c2nc3ncccn3c2Nc2ccc3c(c2)OCO3)o1	·	–	·	–	–	99
COc1ccc(NC(=O)Nc2ccc3c(c2)C(=O)N([C@@H](C)CO)C[C@@H](C)[C@H](CN(C)C(=O)CCCN(C)C)OCCCC[C@@H](C)O3)cc1	–	·	–	–	–	·
C[C@@H]1CN([C@@H](C)CO)C(=O)c2cc(NS(C)(=O)=O)ccc2O[C@@H](C)CCCCO[C@H]1CN(C)Cc1ccccc1	·	·	–	–	·	·
Cc1ccccc1NC1=C/C(=N\S(=O)(=O)c2ccc(C(=O)O)cc2)c2ccccc2C1=O	99	139	–	–	–	·
O=C(NCC(c1cccnc1)N1CCN(c2ccc(F)cc2)CC1)c1ccco1 (configuration not stated)	–	·	–	–	–	92.4

Source: PubChem (Broad Institute)
